Measured values: PubChem BioAssay AID602399 (Sanford-Burnham Center for Chemical Genomics, 2012)
About 2,800 (0.78%) of roughly 360,000 compounds were called active. Cut-off read from the data, not from the text of the source: active = inhibition above about 26%; inactive = the rest. The list comes from a sample in which actives are over-represented; it also holds similar structures and randomly drawn compounds.

test system: Nicotinate-nucleotide adenylyltransferase NadD (Staphylococcus aureus N315); assay: inhibitors of S. aureus NadD, primary screen, biochemical, colorimetric, uHTS (AID 602399); details: purified NadD enzyme, colorimetric absorbance read-out; at 20 µM; active compounds read high

Question: Clc1ccc(-c2cc(C3CCNCC3)[nH]n2)c(Cl)c1 was tested. Which inhibition did it give?
Answer: Its inhibition is -5.2% (inactive).

Question: For CC(C#N)(NC(=O)CN1CCN(S(=O)(=O)c2cc(C(F)(F)F)ccc2Cl)CC1)C1CC1 (stereo not drawn), which inhibition is on record?
Answer: Its inhibition is -1.47% (inactive).

Question: How did the inhibition turn out when Cc1cc(C)c(OCC(=O)N(Cc2cccs2)C2CCS(=O)(=O)C2)c(C)c1 (stereo not drawn) was run?
Answer: Its inhibition is -1.96% (inactive).

Question: Cc1ccc2sc(NNC(=O)c3ccc4c(c3)OCCO4)nc2c1C was tested. Which inhibition did it give?
Answer: The inhibition was 11.1% (inactive).

Question: O=C(Nc1ccc(C(=O)O)cc1)/C(=C\c1ccccc1)NC(=O)c1ccc(Br)cc1 was tested. Which inhibition did it give?
Answer: The inhibition was -2.9% (inactive).

Question: Which inhibition does the source give for COC(=O)c1ccc(COC(=O)c2cnccn2)cc1 here?
Answer: Its inhibition is -0.176% (inactive).

Question: With O=C(COC(=O)CCCNC(=O)c1ccc(Cl)cc1)Nc1cc(Cl)ccc1Cl as the compound, how does the inhibition read?
Answer: Its inhibition is -4.1% (inactive).

Question: With Cc1cccc(C)c1NC(=O)C1(C)c2cccc[n+]2CC(=O)N1Cc1cccs1 (stereo not drawn) as the compound, how does the inhibition read?
Answer: The inhibition was 6.36% (inactive).

Question: With Cc1ccc(C(=O)N(CN2CCCC2=O)c2ccc(F)cc2)cc1 as the compound, how does the inhibition read?
Answer: The inhibition was -3.99% (inactive).

Question: Which inhibition does the source give for Cc1cc2nc(-c3ccc(F)cc3)c(Cc3ccsc3)n2c(C)c1Br here?
Answer: The inhibition was 16.1% (inactive).

Question: For COC(=O)c1ccc(S(=O)(=O)N(CCO)Cc2ccccc2)n1C, which inhibition is on record?
Answer: The inhibition was -0.726% (inactive).

Question: Nc1ccc2nc3c(=O)[nH]c(=S)[nH]c3nc2c1 was tested. Which inhibition did it give?
Answer: Its inhibition is 70.1% (active).

Question: CCn1c(SCC(=O)Nc2ccc(S(=O)(=O)Nc3onc(C)c3C)cc2)nnc1-c1ccccc1 was tested. Which inhibition did it give?
Answer: Its inhibition is 7.88% (inactive).

Question: How did the inhibition turn out when O=C(COC(=O)c1cccnc1Cl)Nc1ccc(S(=O)(=O)N2CCOCC2)cc1 was run?
Answer: Its inhibition is -4.21% (inactive).

Question: For O=C(N1CCOCC1)N(Cc1ccccc1)c1ccccn1, which inhibition is on record?
Answer: The inhibition was -0.327% (inactive).

Question: With CC(=O)N1CCc2ccc(N)cc21 as the compound, how does the inhibition read?
Answer: Its inhibition is -3.06% (inactive).

Question: For Cc1nn(CC(=O)Nc2ccc3c(c2)nc(CN2CCCCC2)n3C)c(=O)c2ccccc12, which inhibition is on record?
Answer: The inhibition was -0.187% (inactive).

Question: How did the inhibition turn out when CC(C)(C)C(=O)c1cnc(Nc2ccccc2)s1 was run?
Answer: The inhibition was -4.48% (inactive).

Question: With C/C(CC(=O)Nc1ccc(Cl)cc1)=N\NC(=O)C(=O)NCCO as the compound, how does the inhibition read?
Answer: The inhibition was 2.33% (inactive).

Question: Which inhibition does the source give for O=C(NC(Nc1nc2ccc([N+](=O)[O-])cc2s1)(C(F)(F)F)C(F)(F)F)c1ccccc1 here?
Answer: Its inhibition is -2.21% (inactive).

Question: How did the inhibition turn out when O=C(CSc1nc2ccc(Nc3nc(N4CCOCC4)nc(N4CCOCC4)n3)cc2s1)NCc1ccco1 was run?
Answer: The inhibition was 8.01% (inactive).

Question: Which inhibition does the source give for Cc1ccc(C2=NN(C(=O)COc3ncnc4ccccc34)C(c3ccco3)C2)cc1 (stereo not drawn) here?
Answer: The inhibition was 0.743% (inactive).

Question: With COc1ccc(S(=O)(=O)N2CCC(C(=O)OCC(=O)c3ccccc3)CC2)cc1[N+](=O)[O-] as the compound, how does the inhibition read?
Answer: The inhibition was -4.05% (inactive).

Question: Which inhibition does the source give for O=C1N(Cc2ccc3c(c2)OCO3)c2ccccc2C1(O)c1c[nH]c2ccccc12 (stereo not drawn) here?
Answer: The inhibition was 34.1% (active).

Question: For CCCCCCC(=O)Nc1nc(C)c(-c2csc(Nc3cccc(OC)c3)n2)s1, which inhibition is on record?
Answer: Its inhibition is 17.7% (inactive).

Question: Which inhibition does the source give for Cc1ccc(CSCC2Nc3ccc(C(=O)N4CCN(c5ccc(F)cc5)CC4)cc3NC2=O)cc1 (stereo not drawn) here?
Answer: The inhibition was 73.7% (active).

Question: How did the inhibition turn out when Cc1cccc(-c2oc3ccc(-c4ccc5c(c4)OCO5)cc3c2C#Cc2cncn2C)c1 was run?
Answer: The inhibition was 26.9% (inactive).

Question: Which inhibition does the source give for Cc1c2cnn(-c3ccccc3)c(=O)c2c(C)n1CCCC(=O)N1CCN(C)CC1 here?
Answer: The inhibition was 4.17% (inactive).

Question: How did the inhibition turn out when CC1C(=O)N(Cc2cn(Cc3ccco3)nn2)CCS(=O)(=O)N1Cc1ccc(-c2cccc(CO)c2)cc1 (stereo not drawn) was run?
Answer: The inhibition was -3.23% (inactive).

Question: Which inhibition does the source give for CCc1ccc(OCC(=O)NCC(c2ccc(Cl)cc2)N2CCCCC2)cc1 (stereo not drawn) here?
Answer: Its inhibition is -9.2% (inactive).

Question: CCc1ccc(C(=O)OCC(=O)NCC(F)(F)F)cc1 was tested. Which inhibition did it give?
Answer: Its inhibition is -0.578% (inactive).

Question: With CS(=O)(=O)c1sc2nc(-c3ccccc3)cc(-c3ccccc3)c2c1N as the compound, how does the inhibition read?
Answer: Its inhibition is 43.8% (active).

Question: For CCOC(=O)c1cn(CC)c2cc(F)c(F)cc2c1=O, which inhibition is on record?
Answer: Its inhibition is -0.618% (inactive).

Question: How did the inhibition turn out when Cc1ccc(C(=O)N/N=C\c2cc(Br)c(Br)o2)cn1 was run?
Answer: Its inhibition is -3.68% (inactive).

Question: For O=[N+]([O-])c1cc(Cl)cc(/C=N/NC(=S)Nc2cc(S(=O)(=O)N3CCOCC3)ccc2Cl)c1O, which inhibition is on record?
Answer: The inhibition was 47.9% (active).

Question: Which inhibition does the source give for CCCn1c(C2CCCN2c2nc(-c3ccc(C)cc3)cs2)nc2cc(Cl)c(N3CCCCC3)cc21 (stereo not drawn) here?
Answer: Its inhibition is 7.02% (inactive).

Question: How did the inhibition turn out when COc1ccc([N+](=O)[O-])cc1NC(=O)CC1SC(=Nc2cccc(C)c2C)N(/N=C(\C)c2ccc(C)cc2)C1=O (stereo not drawn) was run?
Answer: Its inhibition is 26.7% (active).

Question: With Cc1cc(-c2n[nH]c(=S)n2/N=C/C(Br)=C/c2ccccc2)n[nH]1 as the compound, how does the inhibition read?
Answer: Its inhibition is 17.3% (inactive).

Question: How did the inhibition turn out when CC1CCC2(CC1)NC(=O)N(CC(=O)c1cccn1C)C2=O (stereo not drawn) was run?
Answer: The inhibition was -3.17% (inactive).

Question: Which inhibition does the source give for CCOc1ccc2nc(NCCNC(=O)C(C)(C)C)c(C)cc2c1 here?
Answer: The inhibition was -13.1% (inactive).

Question: CC1=CC(=O)C=CC1(C)C(Cl)(Cl)Cl (stereo not drawn) was tested. Which inhibition did it give?
Answer: Its inhibition is 4.28% (inactive).

Question: Which inhibition does the source give for O=C(O)c1ccc(NN=CC2=C(N3CCOCC3)/C(=C/c3ccccc3)CC2)cc1 here?
Answer: Its inhibition is 19.5% (inactive).

Question: How did the inhibition turn out when O=C(O)CCCCCCCCc1cn(CN2C(=O)c3ccccc3C2=O)nn1 was run?
Answer: The inhibition was 1.47% (inactive).

Question: With O=C(Cc1csc(Nc2nc(=S)[nH]c3ccccc23)n1)NCCCN1CCN(c2cccc(Cl)c2)CC1 as the compound, how does the inhibition read?
Answer: Its inhibition is 43.9% (active).

Question: Which inhibition does the source give for CCc1ccc2c(c1)C1(NN=C(c3ccccc3)S1)C(=O)N2 (stereo not drawn) here?
Answer: The inhibition was 3.11% (inactive).

Question: With COC(C(=O)Nc1ccc(S(=O)(=O)Nc2ccc(C)c(C)c2)cc1)c1ccccc1 (stereo not drawn) as the compound, how does the inhibition read?
Answer: The inhibition was -2.66% (inactive).

Question: With Cc1c(Cl)c([N+](=O)[O-])nn1Cc1ccc(C(=O)N/N=C\c2cc(Cl)ccc2O)o1 as the compound, how does the inhibition read?
Answer: Its inhibition is 35.1% (active).

Question: How did the inhibition turn out when O=S(=O)(c1ccc(-c2ccccc2)cc1)N1CCCC1 was run?
Answer: Its inhibition is -5.08% (inactive).

Question: CCC(c1nnnn1Cc1ccco1)N(Cc1cc2cc(OC)ccc2[nH]c1=O)C1CCCCC1 (stereo not drawn) was tested. Which inhibition did it give?
Answer: The inhibition was 31.2% (active).

Question: How did the inhibition turn out when Cc1nc(N)nc(Cl)c1CCC1OCCO1 was run?
Answer: Its inhibition is -2.19% (inactive).

Question: How did the inhibition turn out when O=C(Nc1cccc(-c2nc3ccccc3[nH]2)c1)c1ccc(C(=O)Nc2cccc(-c3nc4ccccc4[nH]3)c2)cc1 was run?
Answer: Its inhibition is 33.1% (active).

Question: For CCCSc1nc2[nH]ncc2c(=O)[nH]1, which inhibition is on record?
Answer: The inhibition was 0.611% (inactive).

Question: CCCCC(=O)Nc1c2c(nn1-c1ccc([N+](=O)[O-])cc1)CS(=O)(=O)C2 was tested. Which inhibition did it give?
Answer: Its inhibition is -6.61% (inactive).
